KB-3-1 cytotox: KB-3-1 parental cell cytotoxicity; KB-3-1 viability, CellTiter-Glo ATP luminescence, 72 h; Potency, µM (series often up to 46.1 µM), actives largely listed as cytotoxic; actives 1.4% (n = 400,000); AID 1347075; note: nearly all actives have a fitted effect of over 60% in size
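Screening of KB-3-1 cells (DMEM, 10% FBS, phenol-red free) ran from lowest to highest compound concentration; after 72 h at 37 °C viability was read luminescently and curves fitted.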
HT1080 IDH1KD tx: toxicity to HT-1080 IDH1 knockdown cells (counter line). HT-1080 IDH1 knockdown viability, ATP luminescence, 48 h. Potency, µM (highest dose often 46.1 µM), most hits filed as cytotoxic. actives 2% (n = 360,000). AID 686971
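Luminescent ATP read-out (CellTiter-Glo, 10 min at room temperature) after 48 h compound exposure at 37 °C gave viability of IDH1-knockdown HT-1080 cells. Activity was normalised to DMSO and cell-free wells, then fitted as concentration-response curves.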
HT1080-NT tox: kills 2HG-producing HT-1080-NT fibrosarcoma cells; HT-1080-NT fibrosarcoma viability, CellTiter-Glo ATP luminescence, 48 h; actives 1.6% (n = 360,000); AID 686970; Potency, µM (doses to about 46.1 µM), hits mostly cytotoxic;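 note: NT is the 2HG producing partner of a matched IDH1 knockdown line; nearly all actives have a fitted effect of over 55% in size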
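750 cells/well, RPMI + 5% FBS; 2 h settle, compound pin-transfer, 48 h at 37 degrees C. CellTiter-Glo 10 min RT, luminescence. Normalized to DMSO and media-only wells.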
KB-V1 MDR tox: kills drug-selected multidrug resistant KB-V1 cells; KB-V1 MDR cells viability, CellTiter-Glo, 72 h; Potency, µM (titrated, usually from 46.1 µM), usual class: cytotoxic; actives 3.4% (n = 400,000); AID 1347076; note: nearly all actives have a fitted effect of over 60% in size
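Potencies derive from concentration-effect curves fitted to normalized luminescence (CellTiter-Glo) of KB-V1 cells treated for 72 h at 37 degrees C in phenol-red-free DMEM containing 10% FBS.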
A number is an active result; - = inactive; ? = inconclusive; . = not tested or not shown. In the library only some 5.7% were active in any assay of this set; here they are far more common. Calls come from the whole dose curve; as a rule, active = well fitted curve in the direction sought with a large enough effect; inconclusive = small, poorly fitted or top-dose-only effect, or another doubt; inactive = no such curve, though single readings can be large; an effect the other way counts as inactive or inconclusive.

SMILES | KB-3-1 cytotox | HT1080 IDH1KD tx | HT1080-NT tox | KB-V1 MDR tox
CCCn1c(=O)c2c(nc3n2CCCN3Cc2ccccc2)n(C)c1=O | - | - | - | -
CCn1c(SCC(=O)N/N=C/c2ccc(OC)c(OC)c2)nc2ccccc21 | - | - | - | -
Cc1ccc(S(=O)(=O)c2cc3c(=O)n4ccccc4nc3n(CCc3ccccc3)c2=N)cc1 | - | - | - | -
COc1ccc(C(=O)N/N=C/c2cc(Br)ccc2O)cc1OC | ? | ? | ? | 20.6µM
CCOC(=O)/C(=N\Nc1ccc(C(C)=O)cc1)c1csc(Nc2ccccc2)n1 | ? | 16µM | 16µM | ?
Cc1cc(C(=O)CCl)c(C)n1-c1ccon1 | ? | 21µM | - | ?
CN(C)c1ccc(NC(=O)CN2C(=O)c3ccccc3Sc3ccc(C(=O)N4CCCC4)cc32)cc1 | - | . | . | -
CCOc1cc(/C=C\c2[nH]c(=O)[nH]c(=O)c2[N+](=O)[O-])ccc1OC(C)CC (stereo not drawn) | - | ? | 10µM | -
CN1CCc2c(OCC(=O)NC3CCCCC3)cccc2C1=O | - | - | - | -
O=S(=O)(c1ccc(F)cc1)c1nc(-c2ccccc2F)oc1N1CCCCC1 | - | - | - | 3.66µM
CCc1ccc(OCC(=O)Nc2cc(S(=O)(=O)CC)ccc2O)cc1 | - | - | - | 16µM
Nc1ccc(C(=O)N2CCCC2)cc1 | - | - | - | -
CCC(=O)N1CCN(c2ccccc2NC(=O)Cc2ccc(Cl)cc2)CC1 | - | - | - | -
COc1cc(C2CC(=O)c3cnc(N4CCN(Cc5ccccc5)CC4)nc3C2)cc(OC)c1OC (stereo not drawn) | 5.8µM | - | - | ?
CN(c1ccccc1)S(=O)(=O)c1cc(C(=O)OCC(=O)c2c(N)n(C)c(=O)n(C)c2=O)ccc1Cl | - | - | - | 16µM
COc1ccccc1CNC(=O)CCc1ccccc1 | - | - | - | -
CC1(C)C(C=C(Cl)Cl)C1C(=O)N(Cc1ccccc1Cl)C1CCS(=O)(=O)C1 (stereo not drawn) | - | - | - | 15µM
CCCCN(CCCC)CC(O)CN(c1cc([N+](=O)[O-])ccc1OC)S(=O)(=O)c1ccccc1 (stereo not drawn) | ? | ? | ? | 2.6µM
Cc1ccc(Cn2nc(C)c(NC(=O)CCCn3nc(C)c([N+](=O)[O-])c3C)c2C)cc1 | - | - | - | 9.2µM
O=C(CCl)Nc1ccc(S(=O)(=O)NC2=NCCCCC2)cc1 | 15µM | 18µM | ? | 16µM
COc1ccc([N+](=O)[O-])cc1Nc1c2ccccc2nc2ccccc12 | ? | 5.17µM | 5.17µM | -
O=C(Nc1ccccc1O)c1cc(S(=O)(=O)N2CCCC2)ccc1Cl | - | . | . | -
COc1ccc(-c2cc(C(F)F)nc(-n3nc(C)cc3C)n2)cc1 | - | - | - | 23µM
Cc1ccc(C)c(CN2C(=O)c3ccccc3S(=O)c3ccc(C(=O)NCCc4ccc(Cl)cc4)cc32)c1 (stereo not drawn) | - | . | . | -
Cc1ccc([N+](=O)[O-])cc1NC(=O)CNC1CCCCC1 | - | - | - | -
SMILES | KB-3-1 cytotox | HT1080 IDH1KD tx | HT1080-NT tox | KB-V1 MDR tox
CC(C)(C)C1CCc2onc(C(=O)Nc3sc4c(c3C#N)CCCC4)c2C1 (stereo not drawn) | - | . | . | -
CCOC(=O)c1ccc(NC(=O)Cn2cc(C(=O)c3ccc(Cl)cc3)c(=O)c3ccc(C)nc32)cc1 | ? | . | . | -
COC(=O)c1c(NC(=O)C(Cl)Cl)sc2c1C(C(=O)OC)CC2 (stereo not drawn) | - | - | - | -
CCOc1ccc2nc(-c3ccccc3)[nH]c2c1 | ? | 9.2µM | 8.2µM | -
Cc1[nH]c2ccc(C(=O)N3CCN(c4ccccc4F)CC3)cc2c1C | - | . | . | -
Cc1ccc(-n2cc(CN3CCN(Cc4nccn4C)CC3)c(-c3ccc(F)cc3)n2)cc1 | - | ? | ? | -
COc1cc(OC)cc(-c2c(-c3ccc(F)cc3)c3cc(-c4cnc(OC)nc4)ccc3n2C)c1 | - | - | - | ?
Cc1ccc(S(=O)(=O)NC(=O)NC2=NC(C)(C)N(c3ccc(Cl)c(Cl)c3)C(N)=N2)cc1 | ? | 1.64µM | 3.26µM | -
COc1ccc(C)cc1NC(=O)C(=O)N/N=C(\C)CC(=O)Nc1cccnc1 | - | - | - | -
Cc1ccc(OCc2cc(C(=O)N(C)Cc3cnn(-c4ccccc4C)c3)no2)cn1 | 18.4µM | 20.6µM | 18.4µM | ?
COc1ccc(NC(=O)C23CC4CC(C2)CC(c2ccccc2)(C4)C3)c(OC)c1 | - | - | - | 14.6µM
Cc1cccc(-c2nc(CN3CCCC(C(=O)N4CCN(c5cc(Cl)ccc5C)CC4)C3)c(C)o2)c1 (stereo not drawn) | - | . | . | -
CCOc1ccc(OCCNC(=O)c2oc3ccccc3c2COC)cc1 | - | - | - | 21µM
O=C(CCCn1c2ccccc2c(=O)c2ccccc21)Nc1cccc(Cl)c1 | ? | . | . | -
COc1cc(OC)c(NC2(c3ccccc3)C(=O)c3ccccc3C2=O)cc1Cl | - | . | . | ?
CS(=O)(=O)N(CC(=O)N1CCN(Cc2ccc3c(c2)OCO3)CC1)C1CCCCC1 | - | - | - | 21µM
COc1ccc(O)c(/C=N/NC(=O)c2ccc(CSc3nc(C)cc(C)n3)cc2)c1 | - | ? | ? | -
COc1cccc(C(=O)Nc2nc(-c3ccc(S(=O)(=O)N4CCOCC4)cc3)cs2)c1 | - | - | - | -
Cc1ccc(N2C(=O)c3n[nH]c(C)c3C2c2cccnc2)cc1 (stereo not drawn) | - | - | - | -
CCOC(=O)N1CCN(S(=O)(=O)c2ccc(C(=O)NNc3nc4c(C)cccc4s3)cc2)CC1 | ? | ? | ? | -
COc1cccc(C(Nc2ccccc2)c2ccc3ccc(C)nc3c2O)c1 (stereo not drawn) | ? | 7.31µM | 10.3µM | ?
Cc1nc2ccccc2c(=O)n1NC(=O)c1c(O)c2c(n(CC(C)C)c1=O)CCCC2 | ? | ? | 20µM | ?
CC(=O)Nc1ccc(NC2=C(Cl)C(=O)c3ccccc3C2=O)cc1 | 16.4µM | 2.91µM | 4.61µM | ?
Oc1c(C(Nc2cccnc2)c2ccc(C(F)(F)F)cc2)ccc2cccnc12 (stereo not drawn) | - | . | . | -
O=C1CC(c2nnc(Cc3ccccc3Cl)o2)CN1c1ccccc1 (stereo not drawn) | - | . | . | -
SMILES | KB-3-1 cytotox | HT1080 IDH1KD tx | HT1080-NT tox | KB-V1 MDR tox
CCOc1ccc2nc(SCC(=O)N(C)C3CCS(=O)(=O)C3)[nH]c2c1 (stereo not drawn) | - | - | - | -
Cc1ccc(CNC(=O)C(=O)Nc2c3c(nn2-c2ccc(F)cc2)CSC3)cc1 | - | . | . | -
Cc1cc(C)c2sc(NC(=O)c3ccc(S(=O)(=O)N4CCOCC4)cc3)nc2c1 | - | . | . | -
COC(=O)CNC(c1ccccc1)c1cc(Br)ccc1NS(=O)(=O)c1ccccc1 (stereo not drawn) | - | - | - | -
C=CC12C=CC=CN1C(C(=O)OC)=C(C(=O)OC)C(C(=O)OC)=C2C(=O)OC (stereo not drawn) | - | - | - | 18.4µM
Cc1ccc(N=C2CCCCCN2C)c(C#N)c1 | - | - | - | -
O=C(Nc1ccc(CN2CCOCC2)cc1)c1ccc(F)cc1 | - | - | - | -
COc1cc(/C=N/O)c(Br)cc1OCC(=O)Nc1ccccc1C | - | - | - | 8.2µM
Nc1c(-c2cccc(Cl)c2)cnn1-c1cccc(C(F)(F)F)c1 | ? | - | ? | 20.6µM

Screens deposited in PubChem by National Center for Advancing Translational Sciences (NCATS).
